Compounds with a hit are over-represented: about 0.97% of the library has one in this group of screens.
TcdB GH inh: blocks C. difficile toxin B glycohydrolase activity; P18177; TcdB glycohydrolase enzymatic assay, plate reader; inhibition, % at 9.99 µM; actives 0.24% (n = 350,000); AID 652162; in the data active means inhibition above about 10%
Rv3671c protease: Rv3671c (M. tuberculosis) protease inhibition; actives 0.048% (n = 320,000); inhibition, % at 5.96 µM; AID 2606; in the data active means inhibition above about 38%;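 further: extracellular domain of Rv3671c used as enzyme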
Mtb bLac sens: beta-lactam sensitization of Mtb H37Rv | M. tuberculosis H37Rv growth with meropenem, percent inhibition | inhibition, % at 25 µM | actives 0.27% (n = 330,000) | AID 434955; call rule not given here;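 further: growth measured after seven days incubation then overnight dye step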
RecA intein inh: Mtb RecA intein splicing inhibition. cell-free RecA intein splicing, fluorescence. inhibition, % (no concentration beside the values). actives 0.75% (n = 290,000). AID 2221; in the data active means inhibition above about 30%
UGM FP inh: Mtb UDP-galactopyranose mutase inhibition | P9WIQ1 | purified UGM, fluorescence polarization probe displacement | inhibition, % at 10 µM | actives 0.06% (n = 320,000) | AID 504406; in the data active means inhibition above about 10%, passing the limit was not always enough
Target sequence (P9WIQ1 whole entry, looked up): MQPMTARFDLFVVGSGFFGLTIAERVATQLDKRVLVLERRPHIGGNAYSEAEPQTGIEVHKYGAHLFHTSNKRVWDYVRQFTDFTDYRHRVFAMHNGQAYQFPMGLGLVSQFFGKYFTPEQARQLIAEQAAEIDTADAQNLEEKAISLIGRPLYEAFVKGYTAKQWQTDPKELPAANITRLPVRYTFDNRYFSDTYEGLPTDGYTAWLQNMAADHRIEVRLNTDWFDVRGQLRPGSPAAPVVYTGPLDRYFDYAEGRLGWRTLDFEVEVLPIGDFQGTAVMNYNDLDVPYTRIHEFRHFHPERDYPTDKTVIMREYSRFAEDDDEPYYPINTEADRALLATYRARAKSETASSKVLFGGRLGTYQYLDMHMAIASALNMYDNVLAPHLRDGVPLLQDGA
MazEF act: increases E. coli MazEF RNase cleavage of RNA; actives 0.32% (n = 350,000); AID 504720; activation, % at 20 µM; FAM/BHQ RNA-DNA oligo cleavage fluorescence, 5 h; in the data active means activation above about 50%
Target sequence (P0AE70 whole entry, looked up): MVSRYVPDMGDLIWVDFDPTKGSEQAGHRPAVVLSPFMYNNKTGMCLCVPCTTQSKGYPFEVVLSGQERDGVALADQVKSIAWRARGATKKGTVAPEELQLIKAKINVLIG
Of the large screens only hits and unclear results are named; the others gave an inactive call.

COc1ccccc1NC(=O)N1C[C@H]2[C@@H](c3ccccc31)[C@@H](CO)N2Cc1ccccc1F	none (no result: Rv3671c protease, Mtb bLac sens, RecA intein inh, UGM FP inh, MazEF act)
COc1ccc(S(=O)(=O)Nc2ccc3oc(C)c(C(=O)O)c3c2)cc1	TcdB GH inh 15
Oc1ccc(Cc2ccc(Cl)cc2)c(O)c1	TcdB GH inh 10.2
CN1C(=O)c2cc(NC(=O)Cc3cccs3)ccc2OC[C@H]2O[C@H](CC(=O)NCC3CC3)CC[C@@H]21	none (no result: Rv3671c protease, Mtb bLac sens, RecA intein inh, UGM FP inh, MazEF act)
O=c1c(O)cccc2cc(O)c(O)c(O)c12	MazEF act 281
CC1=Nc2ccccc2/C1=C\c1nc(-c2ccc(C(F)(F)F)cc2)oc1O	UGM FP inh 12, MazEF act 57
Cc1c(N=C2N=C(NC(=O)c3ccc(F)cc3)c3ccccc32)c(=O)n(-c2ccccc2)n1C	UGM FP inh 18 (no result: RecA intein inh)
C[C@@H]1CN([C@H](C)CO)C(=O)Cc2cc(NS(=O)(=O)c3cn(C)cn3)ccc2O[C@@H]1CN(C)S(=O)(=O)c1cccs1	none (no result: Rv3671c protease, Mtb bLac sens, RecA intein inh, UGM FP inh, MazEF act)
CCCCc1ccc(/C=C2\C(=O)c3ccccc3C(O)=C2C(=O)OCC)cc1	RecA intein inh 35 (no result: TcdB GH inh, MazEF act)
CCOC(=O)[C@@H]1[C@H]2COc3ccc(Br)cc3[C@@H]2N2C(=O)N(c3cccc(F)c3)C(=O)[C@]12C	TcdB GH inh 10.7
COc1ccc2c3c([nH]c2c1)[C@H](CO)N(C(=O)C1CCC1)CC31CCN(C(=O)c2ccncc2)CC1	none (no result: Rv3671c protease, Mtb bLac sens, RecA intein inh, UGM FP inh, MazEF act)
Cc1ccc(-c2nc(Nc3cccc(O)c3)c3ccccc3n2)cc1	none
O=C(CSc1ncnc2c1nnn2Cc1ccccc1F)NCC1CCCO1 (configuration not stated)	RecA intein inh 50
C[C@H](CO)N1C[C@H](C)[C@H](CN(C)Cc2ccncc2)Oc2ncc(-c3cncnc3)cc2C1=O	none (no result: Rv3671c protease, Mtb bLac sens, RecA intein inh, UGM FP inh, MazEF act)
CCN(C(=O)CN1C(=O)NC2(CCC(C)CC2)C1=O)C1CCCCC1 (configuration not stated)	TcdB GH inh 14 (no result: Rv3671c protease, Mtb bLac sens, RecA intein inh, UGM FP inh)
O=C(CN1C(=O)NC2(CCCc3ccccc32)C1=O)NCc1cccs1 (configuration not stated)	TcdB GH inh 15 (no result: RecA intein inh)
CO/N=C/NC(=O)NOCc1ccc(Cl)cc1Cl	none (no result: TcdB GH inh)
COc1ccc(S(=O)(=O)N(C)C[C@H]2Oc3c(NC(=O)c4ccncc4)cccc3C(=O)N([C@@H](C)CO)C[C@@H]2C)cc1	none (no result: Rv3671c protease, Mtb bLac sens, RecA intein inh, UGM FP inh, MazEF act)
Cc1cccc(S(=O)(=O)N2[C@@H]3Cn4c(ccc(-c5ccncc5)c4=O)[C@H]2[C@@H](C(=O)O)[C@@H]3CO)c1	none (no result: Rv3671c protease, Mtb bLac sens, RecA intein inh, UGM FP inh, MazEF act)
CC(C)(C)c1ccc(/C=N/NC(=S)Nc2cccnc2)cc1	none (no result: TcdB GH inh, MazEF act)
CN1CCN(C(=O)C[C@H]2CC[C@@H]3[C@H](COC[C@H](O)CN3C(=O)C3CCCC3)O2)CC1	none (no result: Rv3671c protease, Mtb bLac sens, RecA intein inh, UGM FP inh, MazEF act)
COc1ccc(N=CC2=C(Nc3ccc(OC)cc3)c3c(C)nn(-c4ccccn4)c3CC2)cc1	UGM FP inh 14 (no result: TcdB GH inh, RecA intein inh, MazEF act)
O=C(C[C@@H]1CC[C@@H]2[C@H](COC[C@@H](O)CN2Cc2cccc(C(F)(F)F)c2)O1)NCc1ccncc1	none (no result: Rv3671c protease, Mtb bLac sens, RecA intein inh, UGM FP inh, MazEF act)
CCC(=O)N1C[C@H](C)[C@H](OC)CN(C)C(=O)c2ccc(NC(=O)COC)cc2OC[C@@H]1C	none (no result: Rv3671c protease, Mtb bLac sens, RecA intein inh, UGM FP inh, MazEF act)
O=C(O)c1ccc(-c2ccc(O)c(F)c2)cc1	TcdB GH inh 18.2
CN1/C(=C/C=C(C#N)C#N)C(C)(C)c2ccccc21	MazEF act active
O=C(NCC12CC3CC(CC(C3)C1)C2)c1nc2ncccn2n1	MazEF act 95.6 (no result: TcdB GH inh)
COc1ccccc1NS(=O)(=O)c1cc(N)ccc1N1CCOCC1	none (no result: RecA intein inh)
Oc1ccccc1C=NN=Cc1c(O)ccc2ccccc12	MazEF act active (no result: Rv3671c protease, Mtb bLac sens, RecA intein inh, UGM FP inh)
CC(=O)Nc1ccc(S(=O)(=O)N2CCC(C(=O)NCCC(=O)Nc3ccccc3)CC2)cc1	none
CN1\C(=C/C=C/C=C/C=[N+](C)C)C(C)(C)c2ccccc21	MazEF act 477.0 (no result: Rv3671c protease, Mtb bLac sens, UGM FP inh)
O=C(COC(=O)c1ccc2c(c1[N+](=O)[O-])C(=O)c1ccccc1C2=O)NC1CC1	RecA intein inh 71
Cc1nn(-c2ccc(F)cc2)c(Cl)c1/C=N/NC(=O)c1ccc(O)cc1	none (no result: RecA intein inh)
O=C(Cc1ccccc1)N1CC2(C1)[C@H](c1ccccc1)[C@@H](CO)N2S(=O)(=O)Cc1ccccc1	none (no result: Rv3671c protease, Mtb bLac sens, RecA intein inh, UGM FP inh, MazEF act)
O=c1[nH]c2cc3c(cc2cc1CN(Cc1cccnc1)Cc1nnnn1Cc1ccco1)OCCO3	MazEF act 54
C[C@@H]1CN([C@@H](C)CO)C(=O)c2cc(NC(=O)C3CC3)ccc2O[C@@H]1CN(C)C(=O)Nc1ccc2c(c1)OCO2	none (no result: Rv3671c protease, Mtb bLac sens, RecA intein inh, UGM FP inh, MazEF act)
Cn1cnc([N+](=O)[O-])c1S(=O)(=O)Oc1ccccc1	none (no result: Rv3671c protease, Mtb bLac sens, RecA intein inh, UGM FP inh)
O=C(NC1CCCCC1)N1CC2(C1)[C@@H](c1ccccc1)[C@@H](CO)N2CC1CC1	none (no result: Rv3671c protease, Mtb bLac sens, RecA intein inh, UGM FP inh, MazEF act)
C[C@H](CO)N1C[C@H](C)[C@@H](CN(C)Cc2ccncc2)Oc2ccc(NC(=O)Cc3cn(C)c4ccccc34)cc2CC1=O	none (no result: Rv3671c protease, Mtb bLac sens, RecA intein inh, UGM FP inh, MazEF act)
Cc1ccc([N+](=O)[O-])cc1-c1ccc(/C=N\n2nnnc2N)o1	none
COc1ccc(O)c(C=Nc2cc(NC(C)=O)c(Cl)cc2Cl)c1	none
CCOC(=O)C1=C(C)OC(N)=C(C#N)C12C(=O)N(C)c1ccccc12 (configuration not stated)	MazEF act 62.8 (no result: TcdB GH inh)
O=C(O)c1ccc(-n2c(=O)c3ccccc3c3ccccc3c2=O)cc1	RecA intein inh 31.8
COc1cc(/C=C(/NC(=O)c2ccccc2)C(=O)Nc2ccc(O)cc2)c([N+](=O)[O-])cc1OC	TcdB GH inh 13
COc1ccc(/C=C2\CCCC(C(=O)C(F)(F)F)=C2O)cc1	MazEF act 474.6 (no result: TcdB GH inh)
CC1=NN(c2cccc([N+](=O)[O-])c2)C(=O)C1	RecA intein inh 84.1
CCOC(=O)c1c(C)[nH]c(C)c1C(=O)COC(=O)/C=C/c1ccco1	TcdB GH inh 10 (no result: RecA intein inh)
O=C(CCl)N1N=C(c2ccco2)CC1c1ccco1 (configuration not stated)	RecA intein inh 53.9
Cc1ccc(N=Cc2sc(O)c3ccccc23)c(C)c1	MazEF act 691 (no result: TcdB GH inh, RecA intein inh)
O=C(c1ccc(F)cc1)N1CCN(c2ccc(N3CCOCC3)nn2)CC1	none
CC1Oc2cc3c(-c4c(O)cc(O)c5c(O)c6c(cc45)OC(C)C(C)C6=O)c(O)cc(O)c3c(O)c2C(=O)C1C (configuration not stated)	Rv3671c protease 40, RecA intein inh 87 (no result: TcdB GH inh)
CC1=CC(=C2N=C(c3ccccc3)OC2=O)C=C(C)O1	MazEF act 306 (no result: TcdB GH inh)
CC(=O)N/N=C(\C)c1ccc2c(c1)OCCO2	none
CC(=O)Nc1ccc(Nc2nc(-c3cc4ccccc4oc3=O)cs2)cc1	MazEF act 63 (no result: Rv3671c protease)
Cc1ccc(S(=O)(=O)N(C)C[C@H]2Oc3c(cccc3N(C)C)C(=O)N([C@@H](C)CO)C[C@@H]2C)cc1	none (no result: Rv3671c protease, Mtb bLac sens, RecA intein inh, UGM FP inh, MazEF act)
CCC(=O)c1cn(CC(=O)Nc2ccccc2Cl)c2ccccc12	MazEF act 54
O=C([C@@H]1[C@@H](CO)[C@@H]2Cn3c(ccc(-c4ccncc4)c3=O)[C@H]1N2Cc1cccnc1)N1CCOCC1	none (no result: Rv3671c protease, Mtb bLac sens, RecA intein inh, UGM FP inh, MazEF act)
CN(C)CCCNC(=O)C[C@H]1CC[C@H]2[C@@H](COc3ccc(NC(=O)c4ccc5c(c4)OCO5)cc3C(=O)N2C)O1	none (no result: Rv3671c protease, Mtb bLac sens, RecA intein inh, UGM FP inh, MazEF act)
O=C(c1ccco1)N1CCN(c2nc(C3CC3)nc3sc4c(c23)CCCC4)CC1	RecA intein inh 38 (no result: TcdB GH inh)
O=C1/C(=C/c2ccccc2F)SC(=S)N1CC(=O)N1CCCCC1c1cccnc1 (configuration not stated)	RecA intein inh 32.4
CCC(=O)N1CC[C@@H]2[C@H](CO)Nc3ccc(-c4ccc(F)cc4)cc3[C@@H]21	none (no result: Rv3671c protease, Mtb bLac sens, RecA intein inh, UGM FP inh, MazEF act)
